# Shown are actives, neighbours in structure and some others; about 0.98% of the full set was active somewhere.
# EBV gp42 inh: EBV gp42 inhibition; inhibition, % (tested at 21.74 µM); hit rate 0.42% among 220,000; Fluorescence polarization binding assay, mP read-out; in the data active means inhibition above about 50%
# cardiac RTF act: cardiac RTF calcium sensitization; activation, % at 7.2 µM; P19429+P45379; AID 493008; hit rate 0.24% among 340,000; IANBD-labeled TnC RTF fluorescence at EC20 calcium; 0% EC20 calcium, 100% full calcium;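 active means activation above the mean over all tested compounds plus 3 SD, cut at about 30% in these data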;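 further: rise in fluorescence read as greater calcium sensitivity of cardiac thin filaments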
# Keap1 Nrf2 FP: inhibitors of human Keap1-Nrf2 protein-protein interaction. Keap1 Kelch-Nrf2 peptide fluorescence polarization, 1536-well. inhibition, % at 9.4 µM. Q14145. hit rate 0.15% among 340,000; in the data active means inhibition above about 12%;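 further: human Keap1 Kelch domain with fluorescein labeled Nrf2 9mer peptide probe; 0% = neutral control wells and 100% = peptide positive control; higher means more block of Keap1 binding to Nrf2 peptide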
# eLon inh: inhibitors of E. coli Lon protease | inhibition, % at 7.94 µM | hit rate 0.42% among 360,000 | purified E. coli Lon protease, fluorescence polarization; in the data active means inhibition above about 13%, passing the limit was not always enough;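 further: 0% = enzyme with probe and DMSO and 100% = no enzyme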
# Target sequence (P0A9M0 whole entry, looked up): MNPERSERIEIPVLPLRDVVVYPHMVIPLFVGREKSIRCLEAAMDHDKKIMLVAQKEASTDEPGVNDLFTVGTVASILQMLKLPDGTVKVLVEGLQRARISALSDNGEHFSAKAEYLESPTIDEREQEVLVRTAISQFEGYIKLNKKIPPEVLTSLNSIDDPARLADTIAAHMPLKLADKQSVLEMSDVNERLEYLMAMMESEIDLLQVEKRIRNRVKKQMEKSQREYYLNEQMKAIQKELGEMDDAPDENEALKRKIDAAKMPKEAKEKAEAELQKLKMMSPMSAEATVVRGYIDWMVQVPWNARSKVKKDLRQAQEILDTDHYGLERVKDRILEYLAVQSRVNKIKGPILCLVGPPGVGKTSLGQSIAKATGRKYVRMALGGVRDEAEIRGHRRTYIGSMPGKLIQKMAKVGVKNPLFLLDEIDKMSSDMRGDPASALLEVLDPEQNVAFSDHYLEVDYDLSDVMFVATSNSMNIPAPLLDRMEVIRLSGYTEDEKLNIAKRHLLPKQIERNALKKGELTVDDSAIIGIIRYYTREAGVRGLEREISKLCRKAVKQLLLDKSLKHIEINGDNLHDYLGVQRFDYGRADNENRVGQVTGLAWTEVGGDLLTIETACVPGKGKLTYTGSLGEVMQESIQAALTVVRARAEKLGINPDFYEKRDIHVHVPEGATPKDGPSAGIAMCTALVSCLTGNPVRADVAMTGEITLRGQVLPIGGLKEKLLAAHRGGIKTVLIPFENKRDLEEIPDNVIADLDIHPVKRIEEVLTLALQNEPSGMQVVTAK
# C-LANA FP: KSHV C-LANA DNA binding inhibition. MBP-C-LANA/FAM-LBS DNA binding, fluorescence polarization. inhibition, % at 9 µM. hit rate 0.078% among 340,000. AID 504423;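 active means highest replicate inhibition at or above 60% at 9 µM, even if other replicates fall short; inactive means all replicates below 60% inhibition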;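 further: 0% = neutral control wells and 100% = 4 µM acridine orange control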
# Cardiac RTF inh: cardiac RTF calcium desensitization; P19429+P45379; IANBD-labeled cardiac RTF, Ca2+ fluorescence; inhibition, % at 7.15 µM; hit rate 0.12% among 340,000; AID 493244;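 active means inhibition above the mean inhibition of all tested compounds plus 3 SD, cut at about 17% in these data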;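 further: assay run at fixed EC70 calcium of 1.6 mM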
# An asterisk follows results filed as active; i = inactive; ? = inconclusive; . = no result given.
SMILES,EBV gp42 inh,cardiac RTF act,Keap1 Nrf2 FP,eLon inh,C-LANA FP,Cardiac RTF inh
COc1ccc(C2C(C(=O)c3cccs3)=C(O)C(=O)N2c2nnc(C)s2)cc1OC (configuration not stated),91.0*,80.1*,?,37.5*,42.5,-70.8
COc1ccc2c(-c3ccc(S(N)(=O)=O)cc3)c(-c3ccc(S(C)(=O)=O)cc3)sc2c1,.,-3.9,0.3,9.0,-0.1,4.9
O=C1c2ccccc2C(=O)N1CCCn1c2ccc(Cl)cc2c2nc3ccccc3nc21,.,-5.5,0.2,3.5,-1.6,1.5
COc1ccccc1NC(=O)c1sc2nc(Cc3ccccc3)cc(C(F)(F)F)c2c1N,73.9*,7.1,5.6,-5.7,7.4,-2.5
CCCCC(=O)NCc1ccc2c(c1)cc(C)n2C,1.9,-3.1,0.3,11.4,-0.9,-6.3
Cn1ncc(N=Cc2c(O)ccc3ccccc23)c1C(=O)Nc1cccc(Cl)c1,-9.0,43.4*,7.6,-3.2,6.8,-7.7
O=C(N/N=C/c1ccc(O)c(O)c1O)/C(=C/c1ccc([N+](=O)[O-])cc1)NC(=O)c1ccccc1,12.0,-7.6,-5.2,26.8*,0.1,3.1
N/C(=N\c1nc2c(c(=O)[nH]1)CCC2)Nc1ccccc1C(F)(F)F,-11.4,1.4,-2.9,-3.3,-0.4,17.4*
Cc1nc2sc3c(c2c(=O)[nH]1)CCC3,-7.6,-1.4,1.7,-5.4,0.2,2.7
Oc1sc(C=Nc2ccc(F)cc2)c2ccccc12,4.8,14.1,-5.0,-66.9,-1.2,-28.9
CC1(C)CC(=O)C=C(c2cccc(O)c2)C1=O,.,-0.9,-5.5,-3.4,0.5,0.8
CCOC(=O)C1C(=O)C=C(/C=C/c2ccc(N(C)C)cc2)CC1c1ccccc1 (configuration not stated),103.2*,108.1*,-1.8,-163.8,-1.4,-213.6
CN(CCCC(=O)Nc1ccc(Br)cc1F)S(=O)(=O)c1ccccc1,.,-0.7,0.0,-9.9,-1.2,-5.3
NNC(=O)c1cc(O)c(O)c(O)c1,2.8,1.9,-3.4,-8.1,80.9*,-2.8
CCOC1=C2[C@@H](CN(S(=O)(=O)c3ccc(C)cc3)[C@H]2c2ccccc2Cl)[C@H]2C(=O)N(Cc3ccccc3)C(=O)[C@H]2C1,.,.,.,1.8,.,.
c1ccc(C2=NN(c3ccccc3)CC2)cc1,-7.7,-2.3,-3.4,0.7,-0.2,-3.0
CC(NC(=O)CN1CCC(C(N)=O)CC1)c1ccccc1 (configuration not stated),-7.3,48.3*,-7.7,-7.1,0.9,-2.9
N#C/C(=C\C1=C(N2CCOCC2)C(=C\c2ccc(Cl)cc2)/CC1)C(=O)Nc1ccccc1F,124.5*,13.4,-7.4,-152.9,-0.8,-11.8
Cn1nc(-c2ccc(Cl)cc2)nc2c(=O)n(C)c(=O)nc1-2,54.1*,.,.,.,.,.
O=C(CCS(=O)(=O)Cc1ccccc1)N1CCc2ccccc2C1,-13.5,-7.0,-2.1,-3.7,0.1,-0.5
COc1ccc(CCNC(=O)c2ccc3nc(-c4ccco4)c(-c4ccco4)nc3c2)cc1OC,30.1,-4.5,4.7,-3.9,10.1,19.8*
O=C(CNC(=O)OCc1ccccc1)Oc1ccc2ccc(=O)oc2c1,.,-5.5,-4.7,-6.5,-0.1,-0.3
COc1ccc(NC(=O)/C(C#N)=C/c2ccc(Br)o2)cc1,7.9,-1.7,2.3,-7.9,-1.3,-3.0
CC1=C/C(=C(\c2cc(C)c(O)c(Br)c2)c2ccccc2S(=O)(=O)O)C=C(Br)C1=O,.,5.3,-3.8,-3.3,1.9,-8.4
Cc1cc(C)cc(C(=O)NCC(=O)N2CCC(C(N)=O)CC2)c1,.,5.1,1.5,-2.5,1.1,-10.9
SMILES,EBV gp42 inh,cardiac RTF act,Keap1 Nrf2 FP,eLon inh,C-LANA FP,Cardiac RTF inh
CC1C=CC=CC=CC=CC=CC=CC=CC(OC2OC(C)C(O)C(N)C2O)CC2OC(O)(CC(O)CC(O)C(O)CCC(O)CC(O)CC(=O)OC(C)C(C)C1O)CC(O)C2C(=O)O (configuration not stated),.,-0.8,-18.4,-59.0,67.6*,-6.3
COc1cccc(OCc2ccc(Cn3nc(NC(=O)NCCc4ccc(OC)c(OC)c4)c4ccccc43)cc2)c1,.,.,.,-8.0,.,.
CCOC(=O)Nc1ccc(NCc2ccc(F)cc2)nc1N,.,71.7*,-5.5,-74.0,16.8,-67.3
C[C@H]1CN=C(Nc2ccccc2)N1CCC1CCCC1,.,-2.1,-6.3,8.9,-0.6,4.1
Cc1onc(-c2c(Cl)cccc2Cl)c1C(=O)N=C(N)N1CCOCC1,0.3,7.2,-2.3,-0.3,-0.5,3.9
O=c1c2ccccc2c(C=Nc2cccc(O)c2)c(O)n1-c1ccc2c(c1)OCO2,50.5*,4.2,-7.7,-10.1,0.8,1.9
COc1ccccc1NC(=O)COC(=O)c1c(NC(C)=O)sc(C)c1C,.,.,.,-1.3,.,.
CCN(C(=O)CSc1nc2ccccc2[nH]1)C1CCS(=O)(=O)C1 (configuration not stated),.,-3.3,-2.7,-6.8,0.7,-11.2
CCCS(=O)(=O)c1ncc(Cl)c(C(=O)Nc2ccc(S(=O)(=O)Nc3ncccn3)cc2)n1,.,2.7,42.1*,4.6,-0.1,-3.1
N#C/C(=C/c1ccc(N2CCOCC2)o1)C(=O)NC1CCCCC1,-281.7,50.4*,-119.8,-430.2,-31.0,-65.8
C/C(=C\C=C(C#N)C#N)c1cc(C#N)c(N)o1,-94.3,149.3*,-127.4,-64.0,-30.1,-195.2
OCC[n+]1ccc(/C=C/c2c[nH]c3ccccc23)cc1,-131.2,188.8*,-162.6,-255.5,-19.3,-275.1
O=C(c1cccc(Cl)c1)N(Cc1ccco1)C1CCS(=O)(=O)C1 (configuration not stated),.,4.6,-4.1,9.4,-0.5,-3.8
Cc1ccc(NC2CCCN(C(=O)CSc3ccccn3)C2)cc1C (configuration not stated),.,-1.7,1.3,4.0,0.2,-3.1
CCOc1cc(N(CC)CC)ccc1/C=C(/C#N)c1nc2ccccc2[nH]1,42.0,106.0*,-3.0,i,-0.7,-173.3
O=C(c1coc(=O)c(Br)c1)N1CCCc2ccccc21,.,2.3,-0.7,-1.7,76.9*,1.1

# Screening results: PubChem, several laboratories
